Compound activity from PubChem.
GLS inh: qHTS for Inhibitors of Glutaminase (GLS) | Glutaminase kidney isoform, mitochondrial (Homo sapiens), O94925 | GLS enzymatic activity, qHTS titration | Potency, µM (highest dose often 45.5 µM), without a hit: top-dose activity change, negative = inhibition, hits mostly inhibitors | 410,000 tested, 0.21% active | AID 624170, 2012; also: potency is read from the fitted curve at half-maximal effect; % is scaled to controls: 0 for no effect and ±100 for the full control effect
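hKGA in 45 mM KH2PO4 (pH 8.2), 0.02% Tween-20 with compound, then 1mM L-Glutamine (stock as added) plus glutamate oxidase/HRP/Amplex red coupling mix. Fluorescence read initially and after 30 min at RT; signal change reflects glutamate formation.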
PINK1 modulator: A Quantitative High throughput Screen to Identify Chemical Modulators of PINK1 Expression. PINK1 immunofluorescence, high-content cytometry, 24 h. 410,000 tested, 0.2% active. Potency, µM (highest dose often 76.6 µM), for inactives: at the top dose activation (PINK1 increase), actives largely listed as activators; active = well fitted activation curve with a large enough effect; inconclusive = small, poorly fitted or top-dose-only effect; cell line not stated here; also: potency is read from the fitted curve at half-maximal effect; % of control where 0% means no effect; nearly all actives have a fitted effect of over 65% in size
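Stable cell line, 250 cells/well, 12 h attachment; compounds pinned at 5 concentrations, 24 h; CCCP control. Fixed with nuclear dye, primary antibodies 12 h at 10 degrees C, secondary plus cell stain; laser-scanning cytometer read.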
PI4K2A block: qHTS for small molecular inhibitors of PI4K2A; Phosphatidylinositol 4-kinase type 2-alpha (Homo sapiens), Q9BTU6; purified PI4K2A, ADP-Glo luminescence, 1 h; stronger effect = lower value; activity change, negative = inhibition, % at 76.9 µM; 420,000 tested, 0.13% active; AID 1346378, 2018; in the data active = activity change below about -50%; inconclusive = mostly about -30% to -49%;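 also: -100% = wells without enzyme as full effect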
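Compounds are screened against recombinant PI4K2A using PI as substrate and ATP, the latter dispensed at 300 microM. Reactions run one hour at ambient temperature before ADP-Glo detection; full inhibition defined by wells lacking enzyme.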
CCT chaperon mod: High-Throughput Screening for Modulators of Cytosolic Chaperonin Activity; purified chaperonin ATPase assay, HTRF ADP detection, 30 min; activity change, % (concentration not given with the values), hits read low; 360,000 tested, 0.3% active; in the data active = activity change below about -30%; also: % is scaled to controls: 0 for no effect and ±100 for the full control effect
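Nucleotide hydrolysis assay: TRiC at 20–40 nM final (set by batch activity) with 10 uM ATP, 30 min at 37 °C, in presence of 76 uM compound. Detection by competitive ADP HTRF, 30 min ambient.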
PGK inhibitor: qHTS Assay to Find Inhibitors of Phosphoglycerate Kinase; AID 602233, 2012; 380,000 tested, 0.043% active; Potency, µM (doses to about 57.5 µM), inactives show top-dose activity change, negative = inhibition, most hits filed as inhibitors; PGK/GAPDH coupled, Kinase-Glo luminescence, 60 min; also: potency is read from the fitted curve at half-maximal effect; % is scaled to controls: 0 for no effect and ±100 for the full control effect; nearly all actives have a fitted effect of over 60% in size
Target sequence (P07378 whole entry, looked up): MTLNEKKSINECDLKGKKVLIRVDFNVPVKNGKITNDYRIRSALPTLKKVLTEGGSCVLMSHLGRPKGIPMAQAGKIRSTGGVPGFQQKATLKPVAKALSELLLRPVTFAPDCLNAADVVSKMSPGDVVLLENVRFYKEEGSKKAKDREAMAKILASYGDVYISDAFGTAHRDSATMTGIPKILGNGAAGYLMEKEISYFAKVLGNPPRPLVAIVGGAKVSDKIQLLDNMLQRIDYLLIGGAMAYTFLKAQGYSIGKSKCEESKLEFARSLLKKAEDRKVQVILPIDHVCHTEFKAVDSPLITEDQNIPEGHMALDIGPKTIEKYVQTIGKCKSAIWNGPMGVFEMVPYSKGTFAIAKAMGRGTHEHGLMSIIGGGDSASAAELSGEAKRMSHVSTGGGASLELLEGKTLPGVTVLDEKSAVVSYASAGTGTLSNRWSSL
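Recombinant glycosomal PGK reaction used 1,3-bisphosphoglycerate generated in-well by GAPDH (100nM final) in 100mM TEA pH 7.6, 5mM MgCl2, 0.01% Tween-20. After 60 minutes at room temperature, ATP was read by Kinase-Glo Plus luminescence end-point.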
* hit, by the source's call; i = inactive; ? = inconclusive; / = no result shown; ! = not confirmed by another sample; [ ] = another dose, or the depositor's remark. In the library only some 0.78% were active in any assay of this set; here they are far more common. Unless noted, calls follow the shape of the dose curve; as a rule, active = well fitted curve in the direction sought with a large enough effect; inconclusive = small, poorly fitted or top-dose-only effect, or another doubt; inactive = no such curve, though single readings can be large; an effect the other way counts as inactive or inconclusive.

SMILES	GLS inh	PINK1 modulator	PI4K2A block	CCT chaperon mod	PGK inhibitor
COc1cccc(C2c3c(oc4ccc(Cl)cc4c3=O)C(=O)N2c2cc(C)on2)c1OC (centres undefined)	3%	13µM*	-4	-4	-9%
CCOc1ccc(N2CC(C(=O)NCC(=O)Nc3ccc(F)c(F)c3F)CC2=O)cc1 (centres undefined)	2%	9%	0	-55*	4%
OC(c1ccccc1)(c1nc(-c2cccc(C(F)(F)F)c2)cs1)C(F)(F)F (centres undefined)	2%	-1%	-2	0	/
Cc1nc(C)c(CC(=O)N2CCOc3ccc(CN4CCN(c5ccccn5)CC4)cc3C2)s1	/	0%	/	/	/
Cc1cc(S(=O)(=O)Nc2nc(CN3CCOCC3)nc3sc4c(c23)CCC4)cc(C)c1C	?	1%	-1	-1	-8%
CN(CCOC(=O)/C=C/c1ccco1)Cc1ccccc1	?	2%	-19	0	11µM*
Cc1ccc2c3c(c(SCC(=O)Nc4nonc4C)nc2c1)CCCC3	-3%	10µM*	-3	1	-1%
COc1cccc2nc3cc(C)c(C)cc3nc12	2%	0%	-75*	-2	0%
CCCc1nc(SCC(=O)N2CCN(c3ccccc3)CC2)c2c(=O)n(C)c(=O)n(C)c2n1	-1%	0%	-4	-39*	-3%
CCCC(=O)Nc1ccc(NC(=O)c2ccco2)c(OC)c1	-4%	3.5µM*	-8	1	i
COc1ccc(C2C=C(c3ccc(Cl)cc3)Nc3nc(-c4ccc(Cl)cc4)nn32)cc1 (centres undefined)	-5%	16µM*	-2	/	i
O=C(O)c1[nH]c2ccccc2c1C(c1ccccc1)c1c(C(=O)O)[nH]c2ccccc12	11µM*	1%	-4	3	-7%
N#Cc1ccc(OCC(=O)NCC2COc3ccccc3O2)cc1 (centres undefined)	1%	0%	-6	-41*	-6%
O=c1c2cc(C(F)(F)F)ccc2sn1-c1ccccc1	11µM*	?	-1	0	-9%
O=S(=O)(NCc1cccnc1)c1ccc(Cl)c(Cl)c1Cl	-1%	-2%	0	-48*	-2%
NS(=O)(=O)c1ccc(NC(=O)COC(=O)c2cc(Cl)ccc2[N+](=O)[O-])cc1	0%	-1%	2	-18	-4%
O=S(=O)(O)c1ccc(N=Nc2ccccc2)cc1	19%	0%	?	-2	i
CN(C)c1ccc(/C=N/NC(=O)c2ccccn2)cc1	3%	1%	-50*	-1	?
CCOc1ccc(NC(=S)NNc2ccnc3cc(Cl)ccc23)cc1	?	?	1	3	-6%
CC(C)[C@@H](CO)NC(=O)c1ccc2c3n(nc2c1)-c1ccccc1CO3	2%	0%	-20	-1	-24%
COc1ccc(CNC(=O)c2c(Nc3ccccc3C)sc(C(=O)c3ccccc3)c2N)cc1	-3%	?	-1	/	-5%
N#Cc1c(Cl)nsc1NC(=O)c1ccccc1	5%	13µM*	-7	-1	-9%
COc1ccccc1-c1ccnc(-n2ncc(C(=O)NC(c3cccnc3)C(F)(F)F)c2C)n1 (centres undefined)	/	6%	/	/	/
Cc1ccc(/C(O)=C2\C(=O)C(=O)N(CCCN3CCOCC3)C2c2ccccc2F)cc1 (centres undefined)	14%	0%	-5	-40*	-2%
CC1(C)SC2C(NC(=O)C(c3ccccc3)S(=O)(=O)O)C(=O)N2C1C(=O)O (centres undefined)	-8%	/	/	/	/
SMILES	GLS inh	PINK1 modulator	PI4K2A block	CCT chaperon mod	PGK inhibitor
CCOc1ccc(NC(=O)c2c(Nc3ccc(OC)cc3OC)sc(C(=O)c3ccc(Cl)cc3)c2N)cc1	-3%	5%	0	/	-8%
CC(C)(C)CC(=O)OCC(=O)[C@@]1(O)CC[C@H]2[C@@H]3CCC4=CC(=O)C=C[C@]4(C)[C@H]3[C@@H](O)C[C@@]21C	/	/	-1	/	/
CCOc1ccc(OCCC(=O)OCC(=O)Nc2cc(S(=O)(=O)N3CCOCC3)ccc2OC)cc1	0%	0%	-2	-3	i
Cc1ccc(/C(O)=C2\C(=O)C(=O)N(CCN(C)C)C2c2ccccc2F)cc1 (centres undefined)	6%	-1%[38.3 µM]	14	-2	5%
O=c1c2ccccc2[nH]c2ccc(O)cc12	5µM*	0%	-5	-10	-12%
Cc1c(C(=O)NCCC2CCCN2C)cnn1-c1nccc(-c2ccccc2F)n1 (centres undefined)	/	-1%	/	/	/
O=C(Nc1ccc(OCC(F)(F)C(F)F)c(C(F)(F)F)c1)c1ccccc1	-19%	2%	-11	-2	-4%
COCC(=O)Nc1nnc(SCC(=O)N2CCCCC2)s1	3%	0%	7	-1	-2%
O=C(c1cccc(N2CCCC2=O)c1)N1CCC(Oc2cccc(CN3CCN(c4ccccn4)CC3)c2)CC1	/	0%	/	/	/
Fc1ccc(CCNC(=S)Nc2ccc(F)c(Cl)c2)cc1	1%	14µM*	-4	2	6%
Nc1nonc1C(=O)N/N=C/c1cc2c(cc1Br)OCO2	-22%	4%	-11	-31*	-4%
COc1cccc2c1nc(C)c1cc(C)oc12	-12%	-1%	0	1	-3%
COc1ccc(-c2cc3nc(CCl)[nH]c(=O)c3s2)cc1	66%	-1%	-50*	-1	-17%
O=C(O)COc1ccc2c(c1)O/C(=C\c1ccco1)C2=O	10µM*	1%	-22	-6	28µM*
CC(=O)Nc1ccc(NCc2cccs2)cc1	0%	2%	-1	-1	13%
COC(=O)c1ccc(C(=O)N2CCc3c(C(=O)NC(C)c4ccco4)c(OC)cc(=O)n3CC2)cc1 (centres undefined)	/	0%	/	/	/
Cc1ccc2cc(CNCc3cccc4ccccc34)c(N3CCC(O)CC3)nc2c1	/	-1%	/	/	/
CN(Cc1ccccc1)C(=O)COC(=O)/C=C/c1ccco1	70%	0%	-2	2	-25%
Cc1ccccc1NC(=O)CC(C)S(=O)(=O)c1ccc2c(c1)NC(=O)CO2 (centres undefined)	6%	0%	3	-63*	7%
CC(C)C(C)(C#N)NC(=O)CSc1nc(C2CCCCC2)n(-c2ccccc2)n1 (centres undefined)	1%	3%	-1	-33*	-7%
CC1=NN(c2ccc([N+](=O)[O-])cc2)C(=O)/C1=C\N(C)C	-6%	2%	?	1	-17%
Cc1ccc(S(=O)(=O)/N=C(/Nc2ccc([N+](=O)[O-])cc2[N+](=O)[O-])c2ccccc2)cc1	26%	35µM*	-2	0	-1%
O=C(CCS(=O)(=O)c1ccc(Br)cc1)NCc1ccc(F)cc1	?	0%	-8	-80*	?
CCN1CCN(C(=O)c2ccc3c(=O)n(Cc4ccccc4OC)c(=S)[nH]c3c2)CC1	11µM*	6%[38.3 µM]	-5	-2	i
CCN1CCC(N[C@H]2C[C@@H](C(=O)NC)N(Cc3cccc4ccccc34)C2)CC1	/	0%	/	/	/
COc1ccc(C(=O)C2CCCN(Cc3cccn3-c3ccccn3)C2)c(OC)c1 (centres undefined)	-7%	40µM*	-1	1	-7%
